Results on 21 molecules are retold here after PubChem BioAssay (NCATS).

Records with an inconclusive call do not appear. Activity calls are given as the source filed them. Unless noted, the call rests on the fitted dose curve; in most records, active means well fitted curve in the direction sought with a large enough effect; inconclusive means small, poorly fitted or top-dose-only effect, or another doubt; inactive means no such curve, though single readings can be large; an effect the other way counts as inactive or inconclusive.

Experiment [1] deals with D(1A) dopamine receptor (Homo sapiens) (UniProt P21728). The experiment is described as follows: HTS Assay for Allosteric Agonists of the Human D1 Dopamine Receptor: Primary Screen for Potentiators (AID 488982). Further: 0% is about no effect. In outline:
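Tetracycline-induced HEK293 Trex D1 cells with forced coupling to calcium, loaded with no-wash calcium dye; kinetic fluorescence read 180 s after compound addition for agonism, then a further 180 s after an EC20 dopamine challenge for potentiation.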

Experiment [2] concerns the target Tyrosyl-DNA phosphodiesterase 1 (Homo sapiens) (UniProt Q9NUW8). Description: Confirmation Assay for Inhibitors of Tyrosyl-DNA Phosphodiesterase (TDP1) (AID 489007). Further: potency means the concentration at half of the fitted maximal effect; nearly all actives have a fitted effect of over 40% in size. Particulars: recombinant human TDP1 enzymatic activity, dose-response. The source says: Human tyrosyl-DNA phosphodiesterase I (Tdp1) is a rational anticancer target because this enzyme is involved in the repair of DNA lesions created by the trapping of human DNA topoisomerase I (Top1) following treatment by anticancer agents such as camptothecins. Recombinant Tdp1 was expressed and purified from E. coli in the laboratory (Anthony et al, Nucleic Acids Research, 2007, Vol. 35, 4474-4484). A Tdp1 DNA substrate bearing a 5' biotin and a 3' phospho-tyrosine was obtained by custom synthesis. This oligonucleotidic DNA substrate was subsequently coupled to a fluorescein isothiocyanate (FITC) group via the free amino group present on the phospho-tyrosine. Tdp1 was screened against the NCGC small molecule library using the AlphaScreen (AS) detection method in which a streptavidin donor AS bead is bound at the 5' end and an anti-FITC AS acceptor bead is bound at the 3' end of the DNA oligonucleotidic substrate. In the presence of Tdp1, the enzyme cleaves the tyrosine-FITC group, leaving a 3' end phosphate on the DNA substrate. This cleavage reaction results in a loss of signal in AS.
This BioAssay is a confirmation of followup compounds from primary TDP1 screen (AID:485290)
NIH Molecular Libraries Probe Production Network [MLPCN]
NIH Chemical Genomics Center [NCGC]
Assay Provider: Yves Pommier and Christophe Marchand, National Cancer Institute
Assay Title: qHTS Assay for Inhibitors of Tyrosyl-DNA Phosphodiesterase (TDP1)
[1] 3 ul of buffer is dispensed in columns 3 & 4 as negative control (no enzyme and maximum signal),
[2] 3 ul of enzyme (1 nM final) is dispensed in columns 1,2, 5-48,
[3] 1 ul of substrate (15 nM final) is dispensed throughout the plate,
[4] 1 ul of AS donor/acceptor bead mix (10 ug/ml final) is dispensed throughout the plate
3 ul of Tdp1 enzyme is dispensed to 1536-well Kalypsys black solid bottom plates. Compounds and controls (23 nl) are transferred via Kalypsys Pin Tool. The plates are incubated for 15 min at room temperature, and then 1 ul of substrate is added to start the reaction. […] The detection is then performed on a PerkinElmer Envision reader.

Experiment [3] in a line: Validation screen for small molecules that induce genotoxicity in human embryonic kidney (HEK293T) cells expressing luciferase-tagged ELG1 (AID 493106). Further: 0% is about no effect. In outline:
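qHTS format; 2,000 HEK293T ELG1-luc cells/well; 23 nL compound via pin tool; 16 hr, 37 °C/5% CO2; ONE-Glo, 30 min RT; luminescence read.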

In experiment [4] the target is ATPase family AAA domain-containing protein 5 (Homo sapiens) (UniProt Q96QE3). Description: Validation screen for small molecules that inhibit ELG1-dependent DNA repair in human embryonic kidney (HEK293T) cells expressing luciferase-tagged ELG1 (AID 493107). Further: nearly all actives have a fitted effect of over 70% in size. Further: potency means the concentration at half of the fitted maximal effect. In outline:
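ELG1-luciferase HEK293T reporter; 5-fluorouridine + compound/DMSO, 16 hr, 37 °C, 5% CO2; ONE-Glo 30 min RT; luminescence read, qHTS format.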

The target in experiment [5] is Thyrotropin-releasing hormone receptor (Homo sapiens) (UniProt P34981). Description: qHTS for Small Molecule Agonists and Allosteric Enhancers of Human TRH Receptor: Validation Screen for Agonists (AID 493127;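 active means calcium activation more than 3 SD above the typical response in the agonist read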;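 further: intracellular calcium rise by fluo-8 fluorescence before TRH EC20 addition; 0% is about no effect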). Conditions: TRH receptor agonist cell assay; at 2 µM; stronger effect = higher value. In outline: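 Read-out: intracellular calcium release measured kinetically by FDSS (fluo-8, ex 480/em 530 nm), 1 reading/s after a 10-cycle baseline. TRHR cells, 2000/well, cultured 18 h at 33.5C, dye-loaded at room temp. Compound-evoked positive calcium signal flags agonists.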
Chain of Thyrotropin-releasing hormone receptor (Homo sapiens) (P34981 whole entry, looked up): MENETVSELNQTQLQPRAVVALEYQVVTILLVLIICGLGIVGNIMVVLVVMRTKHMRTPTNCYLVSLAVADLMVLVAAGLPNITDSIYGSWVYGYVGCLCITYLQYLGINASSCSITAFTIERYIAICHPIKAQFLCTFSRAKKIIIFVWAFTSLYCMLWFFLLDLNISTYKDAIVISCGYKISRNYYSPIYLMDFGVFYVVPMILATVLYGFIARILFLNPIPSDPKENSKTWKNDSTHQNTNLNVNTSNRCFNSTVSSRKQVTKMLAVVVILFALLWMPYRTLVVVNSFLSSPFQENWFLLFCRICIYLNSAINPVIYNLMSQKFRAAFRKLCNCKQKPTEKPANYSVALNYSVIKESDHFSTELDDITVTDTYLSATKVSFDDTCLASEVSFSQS

Experiment [6] can be described thus: Nrf2 qHTS screen for inhibitors: Validation (AID 493153; active means well fitted inhibition curve with a large enough effect in the main read-out, with a control signal flat, not every such curve was filed as active). Particulars: Potency: luciferase luminescence; viability change: measured here: cytotoxicity max response. In outline: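 Concentration-response test in A549 ARE_Fluc reporter cells (5% FBS OPTI-MEM), compound exposure 18-24 h at 37°C, 5% CO2. Cell viability measured first by CellTiter-Fluor fluorescence; ARE-driven luciferase luminescence then measured as Nrf2 activity.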
(In general: In qHTS, concentration-response curves come from the screen itself.)

Experiment [7] in a line: qHTS for Inhibitors of Cell Surface uPA Generation: Validation Assay (AID 493164).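 Further: RAW 264.7 macrophage cells exposed to compound for 18 h; 0% is about no effect.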 In outline:
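Compounds are titrated over seven points (2.45 nM–38.3 uM final) onto pre-plated RAW 264.7 cells and incubated for 18 h. Retained intracellular ATP, measured with ATP-Lite, indicates blocked lethal factor entry.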

The target of experiment [8] is Galactokinase (Homo sapiens) (UniProt P51570). The experiment is described as follows: qHTS Validation Assay for Inhibitors of Human Galactokinase (GALK) (AID 493189). Further: 0% is about no effect. In outline:
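Compounds were pin-transferred into ATP buffer, then GALK-galactose mix was added (final 5 nM enzyme, 100 uM galactose, 35 uM ATP). After 1 h at room temperature, remaining ATP was measured luminescently.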

Experiment [9] has as its target D(1A) dopamine receptor (Homo sapiens) (UniProt P21728). Description: HTS Assay for Allosteric Agonists of the Human D1 Dopamine Receptor: Primary Screen for Antagonists (AID 488983).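 Further: calcium flux response to an EC80 dopamine challenge measured with no-wash dye; on the % scale 0 is the no-effect control and ±100 the full control effect; nearly all actives have a fitted effect of over 65% in size.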 In outline:
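Calcium flux readout, no-wash dye, inducible HEK293 T-REx D1 line (force-coupled). Compound added after 10 s baseline, 180 s kinetic read; then dopamine at EC80, further 180 s read.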

Chain of ATPase family AAA domain-containing protein 5 (Homo sapiens) (Q96QE3 whole entry, looked up, the tested form may be a part): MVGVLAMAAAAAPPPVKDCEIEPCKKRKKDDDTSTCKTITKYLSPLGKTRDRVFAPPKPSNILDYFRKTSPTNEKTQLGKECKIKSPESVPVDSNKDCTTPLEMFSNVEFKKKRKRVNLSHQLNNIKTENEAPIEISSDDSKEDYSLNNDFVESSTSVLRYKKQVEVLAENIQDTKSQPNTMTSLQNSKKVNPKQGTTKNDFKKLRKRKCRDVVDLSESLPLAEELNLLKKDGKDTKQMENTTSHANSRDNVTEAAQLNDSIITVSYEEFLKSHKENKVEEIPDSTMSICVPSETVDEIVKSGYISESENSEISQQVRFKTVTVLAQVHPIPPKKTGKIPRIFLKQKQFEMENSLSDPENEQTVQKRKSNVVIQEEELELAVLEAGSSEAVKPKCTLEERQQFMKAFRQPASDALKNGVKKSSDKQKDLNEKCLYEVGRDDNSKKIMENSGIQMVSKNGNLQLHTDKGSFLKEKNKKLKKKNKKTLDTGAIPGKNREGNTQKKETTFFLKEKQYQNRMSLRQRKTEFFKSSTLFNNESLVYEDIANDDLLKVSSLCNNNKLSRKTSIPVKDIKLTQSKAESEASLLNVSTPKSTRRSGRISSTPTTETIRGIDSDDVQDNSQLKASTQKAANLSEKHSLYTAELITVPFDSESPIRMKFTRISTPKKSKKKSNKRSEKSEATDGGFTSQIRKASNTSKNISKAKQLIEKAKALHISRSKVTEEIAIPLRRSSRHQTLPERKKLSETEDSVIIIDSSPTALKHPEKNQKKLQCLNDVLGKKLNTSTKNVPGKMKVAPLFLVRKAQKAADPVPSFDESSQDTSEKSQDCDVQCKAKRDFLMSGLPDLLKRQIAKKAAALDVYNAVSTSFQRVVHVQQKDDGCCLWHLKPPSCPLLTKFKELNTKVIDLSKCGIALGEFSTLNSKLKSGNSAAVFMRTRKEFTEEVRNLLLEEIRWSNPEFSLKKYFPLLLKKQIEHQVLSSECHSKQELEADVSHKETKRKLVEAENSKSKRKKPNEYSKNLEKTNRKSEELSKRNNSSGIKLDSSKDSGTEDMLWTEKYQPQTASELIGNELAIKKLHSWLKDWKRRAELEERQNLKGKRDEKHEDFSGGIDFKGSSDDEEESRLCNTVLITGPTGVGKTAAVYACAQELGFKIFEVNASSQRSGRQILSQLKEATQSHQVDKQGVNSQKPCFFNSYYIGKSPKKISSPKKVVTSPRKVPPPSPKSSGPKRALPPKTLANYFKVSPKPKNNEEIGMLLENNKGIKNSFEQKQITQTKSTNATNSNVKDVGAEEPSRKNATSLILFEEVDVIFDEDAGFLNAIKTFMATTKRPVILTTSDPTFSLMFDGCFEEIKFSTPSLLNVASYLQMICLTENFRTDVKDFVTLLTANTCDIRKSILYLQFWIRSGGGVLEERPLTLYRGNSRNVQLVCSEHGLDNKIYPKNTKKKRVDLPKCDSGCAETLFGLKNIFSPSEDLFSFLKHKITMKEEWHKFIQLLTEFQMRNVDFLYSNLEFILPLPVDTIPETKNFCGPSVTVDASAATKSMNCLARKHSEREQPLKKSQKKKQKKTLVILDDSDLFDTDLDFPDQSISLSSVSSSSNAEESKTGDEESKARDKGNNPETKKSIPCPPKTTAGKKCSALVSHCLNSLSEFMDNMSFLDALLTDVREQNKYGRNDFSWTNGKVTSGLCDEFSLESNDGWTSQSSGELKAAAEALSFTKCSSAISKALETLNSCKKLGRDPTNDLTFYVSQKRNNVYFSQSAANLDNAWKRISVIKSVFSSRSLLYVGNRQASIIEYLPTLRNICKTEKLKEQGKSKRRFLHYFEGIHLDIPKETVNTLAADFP
Chain of D(1A) dopamine receptor (Homo sapiens) (P21728 whole entry, looked up): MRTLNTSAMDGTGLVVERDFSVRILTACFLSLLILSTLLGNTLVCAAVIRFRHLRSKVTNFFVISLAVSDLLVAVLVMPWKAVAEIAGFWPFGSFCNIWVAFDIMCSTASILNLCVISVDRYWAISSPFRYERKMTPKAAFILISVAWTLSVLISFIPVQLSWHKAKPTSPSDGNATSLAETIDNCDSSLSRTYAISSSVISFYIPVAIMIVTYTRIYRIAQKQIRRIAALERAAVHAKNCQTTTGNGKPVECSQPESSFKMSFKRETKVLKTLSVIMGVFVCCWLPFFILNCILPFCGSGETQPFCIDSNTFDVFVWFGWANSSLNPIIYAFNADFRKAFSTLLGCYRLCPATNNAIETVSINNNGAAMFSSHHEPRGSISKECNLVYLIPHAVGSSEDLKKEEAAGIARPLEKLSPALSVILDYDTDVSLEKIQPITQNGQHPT
Chain of Galactokinase (Homo sapiens) (P51570 whole entry, looked up): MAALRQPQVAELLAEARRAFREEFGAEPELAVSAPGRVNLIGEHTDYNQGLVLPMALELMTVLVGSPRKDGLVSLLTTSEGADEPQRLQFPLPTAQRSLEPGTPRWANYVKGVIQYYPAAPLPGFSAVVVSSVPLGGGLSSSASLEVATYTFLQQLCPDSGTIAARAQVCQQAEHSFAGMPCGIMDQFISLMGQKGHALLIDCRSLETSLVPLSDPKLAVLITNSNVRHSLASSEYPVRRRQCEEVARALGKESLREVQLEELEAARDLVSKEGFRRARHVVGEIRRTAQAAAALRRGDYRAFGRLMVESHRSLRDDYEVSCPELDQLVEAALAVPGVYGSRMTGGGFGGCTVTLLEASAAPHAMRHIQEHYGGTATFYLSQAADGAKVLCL
Chain of Tyrosyl-DNA phosphodiesterase 1 (Homo sapiens) (Q9NUW8 whole entry, looked up): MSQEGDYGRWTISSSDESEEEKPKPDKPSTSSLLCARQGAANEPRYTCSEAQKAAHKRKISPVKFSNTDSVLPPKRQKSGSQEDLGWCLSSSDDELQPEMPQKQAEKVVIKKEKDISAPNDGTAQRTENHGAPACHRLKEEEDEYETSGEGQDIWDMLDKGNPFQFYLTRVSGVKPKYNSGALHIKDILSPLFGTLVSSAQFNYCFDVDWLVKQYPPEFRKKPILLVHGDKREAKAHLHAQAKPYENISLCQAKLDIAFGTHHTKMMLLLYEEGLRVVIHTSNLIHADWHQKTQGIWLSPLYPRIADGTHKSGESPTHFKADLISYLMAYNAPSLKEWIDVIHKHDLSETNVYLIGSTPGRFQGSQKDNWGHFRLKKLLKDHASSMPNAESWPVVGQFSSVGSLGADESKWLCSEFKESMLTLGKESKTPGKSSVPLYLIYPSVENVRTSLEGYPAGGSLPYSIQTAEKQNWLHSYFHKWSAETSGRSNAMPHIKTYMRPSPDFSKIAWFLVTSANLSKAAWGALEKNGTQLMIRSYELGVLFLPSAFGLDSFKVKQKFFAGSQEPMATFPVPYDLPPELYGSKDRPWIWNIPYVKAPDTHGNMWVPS

With `NC(Cc1cc(O)c(O)cc1O)C(=O)O` (centres undefined), the Potency entry in experiment [1], in experiment [3], in [4] and in experiment [6] was “inactive” each time. The Potency in experiment [2] is 4.47 µM (active). Also, in experiment [5], the activation was 1.06% (inactive). The viability change in [6] is -20.4%. Besides, the result in experiment [7] and in experiment [8] was inactive.

In the case of `O=C(O)c1cc[c]([Hg][Cl])cc1`, the Potency result in experiment [1], in experiment [3] and in experiment [6] was “inactive” each time. Moreover, in [2], the Potency is 56.2 µM (active). The activation in [5] is 1.5% (inactive). For the same molecule, in experiment [6], the viability change is -2.02%. For the same molecule, the call in [7] and in experiment [8] was inactive.

In the case of `CN1CC[C@@]2(C)c3cc(OC(=O)Nc4ccccc4)ccc3N(C)[C@@H]12`, the Potency result in experiment [1], in experiment [9], in experiment [3] and in experiment [6] was “inactive” throughout. Moreover, the viability change in [6] is -13.9%. For the same molecule, the call in experiment [7] was inactive.

Turning to `NC(=O)c1cc(N2CC2)c([N+](=O)[O-])cc1[N+](=O)[O-]`, the Potency result in experiment [1] and in [3] was “inactive” throughout. Besides, in experiment [5], the activation was 0.0625% (inactive). Moreover, the outcome in experiment [7] and in [8] was inactive.

`Nc1ccc(CCN2CCN(c3cccc(C(F)(F)F)c3)CC2)cc1`: the Potency entry in [1], in [3], in experiment [4] and in experiment [6] was “inactive” each time. In addition, the activation in [5] is 2.19% (inactive). Further, the viability change in [6] amounted to 0.0372%. Further, the outcome in experiment [7] and in experiment [8] was inactive.

As to `CC(C)[C@@]1(NC(=O)[C@@H]2C[C@@H]3c4cccc5[nH]cc(c45)C[C@H]3N(C)C2)O[C@@]2(O)[C@@H]3CCCN3C(=O)[C@H](Cc3ccccc3)N2C1=O`, the Potency entry in [1], in [3] and in [6] was “inactive” in each case. For the same molecule, the viability change in [6] was found to be 10.7%. Also, in [7], the call was inactive.

Take `COc1ccc2c(c1)c(CCN1CCOCC1)c(C)n2C(=O)c1cccc(Cl)c1Cl`: the Potency result in experiment [1] and in [3] was “inactive” in each case. The Potency in experiment [4] was 8.2 µM (active). Also, the molecule was classed as inactive in experiment [7].

As to `NC(Cc1ccc(N(CCCl)CCCl)cc1)C(=O)O` (centres undefined), the Potency result in experiment [1] is “inactive”. Moreover, the activation in [5] was -0.125% (inactive). The call in experiment [7] and in [8] was inactive.

As for `COc1ccc2c(c1O)-c1cccc3c1[C@@H](C2)N(C)CC3`, the Potency entry in experiment [1], in [3] and in [6] was “inactive” each time. Also, in [6], the viability change was -4.97%. Further, the result in experiment [7] was inactive.

Take `CCCN1CC[C@@H]2c3cc(O)ccc3CC[C@@H]21`: the Potency result in experiment [1], in experiment [3], in [4] and in [6] was “inactive” each time. Besides, in experiment [5], the activation was -5.31% (inactive). In addition, the viability change in experiment [6] is 9.01%. Also, the molecule was classed as inactive in [7] and in experiment [8].

As to `CCCn1c(C)c(C(=O)c2ccc3ccccc3c2)c2ccccc21`, the Potency entry in experiment [1] and in [3] was “inactive” throughout. Besides, in experiment [5], the activation was -5.69% (inactive). Also, the molecule was classed as inactive in [7] and in [8].

With `CCN(CCCl)Cc1ccccc1Br`, the Potency result in experiment [1], in experiment [3] and in [4] was “inactive” each time. In addition, the activation in experiment [5] was -8% (inactive). The molecule was classed as inactive in experiment [7] and in [8].

With `CCCN(CCC)[C@H]1CCc2c(F)ccc(O)c2C1`, the Potency result in experiment [1], in [3], in experiment [4] and in experiment [6] was “inactive” throughout. Besides, the activation in experiment [5] is -3.06% (inactive). For the same molecule, in experiment [6], the viability change was -8.48%. The outcome in [7] and in [8] was inactive.

Consider `CCCN1CCc2cccc3c2[C@H]1Cc1ccc(O)c(O)c1-3`, for which the Potency result in [1], in experiment [3], in [4] and in [6] was “inactive” throughout. The viability change in [6] is 0.172%. The call in experiment [7] was inactive.

As for `CN(N=O)c1ccc(O)c(O)c1`, the Potency entry in [1], in [3], in experiment [4] and in experiment [6] was “inactive” throughout. For the same molecule, the activation in experiment [5] was -0.438% (inactive). Besides, the viability change in experiment [6] was 0.531%. Further, the result in experiment [7] and in [8] was inactive.

In the case of `C[N+]1(C)CCN(c2ccccc2)CC1`, the Potency entry in experiment [1], in [3], in experiment [4] and in experiment [6] was “inactive” each time. Also, the activation in experiment [5] is 0.438% (inactive). Besides, the viability change in [6] was -2.09%. Also, the outcome in experiment [7] and in experiment [8] was inactive.

Regarding `COc1ccc2c(c1)[C@@]13CCCC[C@H]1[C@@H](C2)NCC3`, the Potency entry in experiment [1], in [3] and in experiment [4] was “inactive” in each case. Moreover, in experiment [5], the activation was 0.0625% (inactive). In addition, the molecule was called inactive in experiment [7] and in experiment [8].

Take `Cc1cc([C@@H]2CCCN2C)on1`: the Potency entry in experiment [1], in [3] and in experiment [6] was “inactive” throughout. Besides, the viability change in [6] stood at 4.53%. In addition, in [7], the outcome was inactive.

Regarding `NC(N)=Nc1ccc2[nH]c3c(c2c1)C[C@@]1(O)[C@H]2Cc4ccc(O)c5c4[C@@]1(CCN2CC1CC1)[C@H]3O5`, the Potency entry in experiment [1], in [3] and in experiment [6] was “inactive” each time. In addition, the activation in experiment [5] is 0.188% (inactive). Further, the viability change in experiment [6] was found to be 4.74%. The result in [7] and in experiment [8] was inactive.

Take `NNC(N)=O`: the Potency result in [1], in experiment [3] and in [6] was “inactive” in each case. Besides, the activation in [5] is 0.625% (inactive). For the same molecule, the viability change in experiment [6] was -0.697%. For the same molecule, the molecule was classed as inactive in experiment [7] and in experiment [8].

Regarding `CC(C)(C)c1cc(C=C(C#N)C#N)cc(C(C)(C)C)c1O`, the Potency result in experiment [1] and in experiment [3] was “inactive” in each case. In addition, the Potency in [4] is 2.31 µM (active). Further, in experiment [5], the activation is 0.125% (inactive). The outcome in experiment [7] and in [8] was inactive.
